Drawing on PubChem BioAssay AID931 (National Center for Advancing Translational Sciences (NCATS), 2007), this text covers Potency for 14 molecules.

Records with an inconclusive call do not appear. Entries that show only a call come without a potency. Calls of active or inactive are those of the source. Calls follow the shape of the dose curve; as a rule, active = well fitted cell-killing curve with a large enough effect; inconclusive = small, poorly fitted or top-dose-only effect; inactive = flat fitted curve, though single readings scatter.

This test is described as follows: Confirmation and Secondary Assay for Modulators of Hemoglobin Beta Chain Splicing at IVS2 654 locus: Cytotoxicity. The following applies: HBB IVS2-654 splicing reporter cells; series mostly up to 46.1 µM. The text has this:
NIH Chemical Genomics Center [NCGC]
NIH Molecular Libraries Screening Centers Network [MLSCN]
PI Name: Dr. Ryszard Kole
Modulation of Alternative Splicing as Therapy
Abnormal splicing is associated with a number of diseases, including cancer and genetic diseases such as cystic fibrosis, muscular dystrophy and beta-thalassemia. Alteration of disease associated splicing patterns provides a promising target for treatment. […] Mutations in the second intron of the b-globin gene at positions 654 or 705 are clinically relevant and cause mis-splicing which results in an out of frame gene product.
Examination of toxicity of select compounds in EGFP-654 HeLa Cells
HeLa cell lines were stably transfected with a construct in which the EGFP (enhanced green fluorescent protein) cDNA was interrupted by the second intron of the beta-globin gene (IVS2-654). The ISV2 intron contains mutations which cause mis-splicing of EGFP and premature termination of EGFP which results in a nonfluorescent protein product. […] Expression of the transgene was driven by the CMV promoter. Compounds, and related structures identified in the primary screen as potential splicing modulation were examined for their effects on cell toxicity in this follow up assay .
NCGC Assay Protocol Summary:
Toxicity Screening. Freshly thawed HeLa EGFP-654 cells were seeded in 5 ul of optimem media (Invitrogen) containing 2 % fetal calf serum (Hyclone) and 1x penicillin/streptomycin (Invitrogen) at a concentration of 500 cells per well in 1536-well plates. Cells were incubated overnight at 37C in 5% CO2. The next day, cells were treated with DMSO, 500 nM antisense ISV2 654 PNA control oligo, or library compound and allowed to grow at 37C in 5% CO2 for 2 days. Cells were treated with 5 ul/well of freshly prepared ATPlite (Perkin Elmer) and cells were allowed to lyse at room temperature for 5 minutes. Luminescence was captured on an Viewlux CCD imager (Perkin Elmer) using a 15 second integration time and cell death was measured by comparing compound treatments to DMSO treatment (no cell death).
Keywords: Thalassemia, beta-thalassemia, beta-globin, EGFP, ISV2 654, ISV2 705, SSO, PNA, antisense, splicing, ATPlite, toxicity, MLSMR, MLSCN, NIH Roadmap, qHTS, NCGC
For the molecule `N=c1ccn2c(n1)O[C@@H]1[C@@H](O)[C@H](CO)O[C@H]12`, the Potency result is “inactive”. Take `OCC1OC(n2cnc3c(=S)nc[nH]c32)C(O)C1O` (centres undefined): the Potency was 3160 nM (active). `OCC1OC(n2cnc3c(Cl)ncnc32)C(O)C1O` (centres undefined): the Potency result was “inactive”. Then `Nc1nc(Cl)nc2c1ncn2[C@H]1C[C@H](O)[C@@H](CO)O1`, with “inactive”; and `NC1=NC(S)C2N=CN=C2N1` (centres undefined), with 316 nM (active); and `S=C1NC=NC2N=CNC12` (centres undefined), with 199 nM (active).

As to `Cn1cnc([N+](=O)[O-])c1Sc1ncnc2nc[nH]c12`, the Potency is 316 nM (active).

As to `CSc1ncnc2c1ncn2C1OC(CO)C(O)C1O` (centres undefined), the Potency was 794 nM (active). Then `Nc1ncnc2c1nc(Br)n2C1OC(CO)C(O)C1O` (centres undefined), with “inactive”. With `Nc1ncn([C@@H]2O[C@H](CO)[C@@H](O)[C@H]2O)c(=O)n1`, the Potency is 1260 nM (active). Turning to `Nc1nc(=O)n(C2OC(CO)C(O)C2O)cc1Cl` (centres undefined), the Potency result is “inactive”. `Nc1ccn([C@H]2CC[C@@H](CO)O2)c(=O)n1`: the Potency entry was “inactive”. The result for `Nc1ncnc2c1nc(Cl)n2C1OC(CO)C(O)C1O` (centres undefined) reads “inactive”; that for `O=c1[nH]c(=O)n(C2CC(O)C(CO)O2)cc1F` (centres undefined), “inactive”.
